Screening data deposited in PubChem by National Center for Advancing Translational Sciences (NCATS).
Six1-Eya2 inh – qHTS Assay for Inhibitors of the Six1/Eya2 Interaction | Homeobox protein SIX1 (Homo sapiens) + Protein phosphatase EYA2 (Homo sapiens), … | AlphaScreen GST-Six1/His-Eya2 binding, biochemical; active compounds read low | activity change, % (test concentration not listed) | hit rate 0.56% among 360,000
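AlphaScreen with GST-Six1 and His-Eya2 (5X mix: 250 nM and 500 nM), glutathione donor and nickel acceptor beads; buffer 50 mM Tris pH 8.0, 300 mM NaCl, 1 mM TCEP; 1 h at 37 C in the dark.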
CCT chaperon mod – High-Throughput Screening for Modulators of Cytosolic Chaperonin Activity; purified chaperonin ATPase assay, HTRF ADP detection, 30 min; activity change, % (no concentration beside the values), hits read low; hit rate 0.3% among 360,000; in the data active = activity change below about -30%
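Enzyme 40 or 20 nM (batch-dependent) in Tris pH 7.4/KCl/MgCl2/DTT; cpd 76 uM single point; ATP 10 uM; 30 min 37 °C; Transcreener ADP HTRF detection, 30 min RT; ratio 665/615.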
CtBP-E1A inh – qHTS Assay for Inhibitors of the CtBP/E1A Interaction | CtBP / adenovirus E1A interaction (AlphaScreen) | AlphaScreen GST-E1A/His-CtBP binding, 1536-well; active compounds read low | activity change, % (concentration not given with the values) | hit rate 0.49% among 340,000 | AID 651724, 2012
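Steps: dispense buffer (Tris pH 8.0, NaCl 300 mM, TCEP 1 mM, BSA, Tween 20); add 5X protein mix (GST-E1A, His-CtBP, 125 nM each); pin 23 nL compound; 2 h at 37 °C, dark; add 5X beads (50 ug/mL); 1 h; read.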
PI4K2A block – qHTS for small molecular inhibitors of PI4K2A | hit rate 0.13% among 420,000 | AID 1346378, 2018 | Phosphatidylinositol 4-kinase type 2-alpha (Homo sapiens), Q9BTU6 | purified PI4K2A, ADP-Glo luminescence, 1 h; active compounds read low | activity change, negative = inhibition, % at 76.9 µM; in the data active = activity change below about -50%; inconclusive = mostly about -30% to -49%
Target sequence (Q9BTU6 whole entry, looked up): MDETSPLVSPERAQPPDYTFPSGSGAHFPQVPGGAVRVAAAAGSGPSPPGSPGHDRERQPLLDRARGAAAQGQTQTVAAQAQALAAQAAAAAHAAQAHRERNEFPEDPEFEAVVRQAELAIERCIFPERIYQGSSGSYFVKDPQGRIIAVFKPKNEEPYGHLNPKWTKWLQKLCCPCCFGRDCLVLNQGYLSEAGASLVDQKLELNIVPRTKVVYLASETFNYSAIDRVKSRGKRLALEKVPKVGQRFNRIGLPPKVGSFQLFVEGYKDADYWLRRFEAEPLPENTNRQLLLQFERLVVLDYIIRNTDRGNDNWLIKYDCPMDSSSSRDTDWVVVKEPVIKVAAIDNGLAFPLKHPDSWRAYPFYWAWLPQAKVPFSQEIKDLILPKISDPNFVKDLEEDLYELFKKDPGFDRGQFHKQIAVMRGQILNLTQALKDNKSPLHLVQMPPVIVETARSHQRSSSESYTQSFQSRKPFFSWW
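PI4K2A activity was measured by ADP-Glo luminescence: enzyme (4 ug/mL stock) and phosphatidylinositol (1.2 mM stock) in Tris pH 7.5/MgCl2/EGTA/Triton X-100 buffer were reacted with ATP (300 microM stock) for one hour at ambient temperature.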
Eya2 inh – qHTS Assay for Inhibitors of the Phosphatase Activity of Eya2. hit rate 0.006% among 330,000. Potency, µM (series often up to 76.9 µM), actives largely listed as inhibitors. recombinant Eya2, OMFP fluorescence dephosphorylation (OMFP is methylfluorescein phosphate). Protein phosphatase EYA2 (Homo sapiens), O00167; active = well fitted inhibition curve with a large enough effect; inconclusive = small, poorly fitted or top-dose-only effect, or effect the other way
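Eya2 (0.2 uM) preincubated 10 min at ambient with compound, then OMFP substrate added at 50 uM; 10 min reaction in 50 mM HEPES pH 7.5, 50 mM NaCl, 5 uM MgCl2, 0.05% BSA, 1 mM DTT. Fluorescence read at Ex 485/Em 525 nm.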
Numbers stand for hits; – = inactive; ? = inconclusive; · = no result shown. Shown are actives, neighbours in structure and some others; about 0.97% of the full set was active somewhere. Cut-off read from the data, not from the text of the source, unless noted: active = activity change below about -65%; inconclusive = mostly about -30% to -63%; inactive = weaker than that.

SMILES	Six1-Eya2 inh	CCT chaperon mod	CtBP-E1A inh	PI4K2A block	Eya2 inh
Cc1ccc(Sc2c(C)nn(-c3ccccc3)c2OC(=O)C(C)(C)C)cc1	·	·	·	–	·
OC1(c2ccccc2)CCNCC1	·	·	·	–	·
Cc1ccnc(NC(c2cccnc2)c2ccc3cccnc3c2O)c1 (configuration not stated)	-86	–	-99	–	–
CC/C=C/C(=O)N1CC2(CC(c3cccc(NC(=O)CC(c4ccccc4)c4ccccc4)c3)=NO2)C[C@@H]1C(N)=O (some centres not stated)	–	-33	–	–	–
Oc1cncc(-c2cccnc2)c1	–	–	–	–	–
CC1(C)CC(=O)c2cc(-c3nc(-c4ccccc4)cs3)c(=O)[nH]c2C1	·	·	·	–	·
CCN(CC)c1nc(-c2ccccc2)ncc1S(=O)(=O)c1ccc(C)cc1	–	–	–	–	–
FC(F)(F)c1ccccc1NC(=S)N1CCCC1	–	-38.1	–	–	–
O=C(N/N=C/c1ccc(O)c2ncccc12)c1cccc(Br)c1	-82	–	-92	–	–
Cc1c(C(=O)Nc2nc3ccccc3[nH]2)oc2ccccc12	–	–	–	–	–
CCN(C(=O)CN1C(=O)NC2(CCc3ccccc32)C1=O)C1CCS(=O)(=O)C1 (configuration not stated)	–	-33.6	·	–	–
CC1CCC(NC(=O)C2CCN(S(=O)(=O)c3ccc4nc5c(c(C(=O)O)c4c3)CC(C)CC5)CC2)CC1 (configuration not stated)	–	–	·	–	–
COc1cnc(-c2ccccn2)nc1Oc1ccccc1	?	–	-67	–	–
CS(=O)(=O)Nc1cccc(NC(=O)c2cccc3c(-c4cccc(C(N)=O)c4)coc23)c1	?	–	-71.7	–	·
COc1ccccc1CNC(=O)C(=O)NCC(c1cccs1)S(=O)(=O)c1ccccc1 (configuration not stated)	·	·	·	–	·
COc1ccc2c(c1OC)C(=O)N(c1ccc(F)cc1)C2	–	-40.5	–	–	–
Oc1ccc2ccccc2c1N=Nc1ccccn1	-84	–	-73	–	–
CCc1ccccc1NC(=O)N1CCN(c2cc(-c3noc(C)n3)ccc2C)CC1	·	·	·	–	·
COc1cccc(CNc2ccc(N3CCCCC3)cc2)c1OC	-66	–	?	–	–
CCN(CC)C(=O)CC[C@H]1CC[C@]2(CCCN(S(=O)(=O)C3CCCCC3)C2)O1	·	·	·	–	·
O=C(N/N=C/c1cn(-c2cccs2)nc1-c1ccccc1)c1ccccc1O	-78	–	-76	–	–
COc1cc(/C=N/NC(=O)c2sc(N)c(C#N)c2C)ccc1O	-71	–	-83	–	–
C[C@@H]1CC[C@@]2(OC1)O[C@H]1C[C@H]3[C@@H]4CC[C@H]5C[C@@H](O)CC[C@]5(C)[C@H]4CC(=O)[C@]3(C)[C@H]1[C@@H]2C	·	·	·	–	·
CC(Oc1ccccc1)C(=O)NNC(=O)c1ccccn1 (configuration not stated)	-67	–	–	–	–
O=C(Nc1ccc(S(=O)(=O)N2CCOCC2)cc1)c1cc(-c2cc(Cl)ccc2O)n[nH]1	–	–	·	–	–
SMILES	Six1-Eya2 inh	CCT chaperon mod	CtBP-E1A inh	PI4K2A block	Eya2 inh
O=Cc1ccccc1C=O	·	·	·	–	·
O=S(=O)(Nc1ccc(N=Nc2ccc(O)c3ccccc23)cc1)c1ccccc1	?	–	?	–	–
CCOc1ccc2nc(NC(=O)c3ccccc3)sc2c1	·	·	·	-58	·
Cc1c(C(=O)N2CCOCC2)oc2c1-c1nn(CC(=O)NCc3cccc(Cl)c3)cc1CC2	·	·	·	–	·
O=C(CN1CCOCC1)N/N=C/c1c(O)ccc2ccccc12	-95	–	-93	–	–
Cc1oc2c(c1C(=O)c1ccccc1)C(=O)C(=O)c1ccccc1-2	?	–	?	-63.8	–
Cc1ccc(S(=O)(=O)NCCc2nnc3ccc(SCc4ccccc4F)nn23)cc1	·	·	·	–	·
O=C(NNC(=O)c1ccccn1)c1cccc([N+](=O)[O-])c1	-82	–	-66	–	–
COc1cc([N+](=O)[O-])cc(/C=N/NC(=O)c2cncc(Br)c2)c1O	-92.9	–	-89.7	–	–
COc1ccc(S(=O)(=O)c2cn(Cc3ccccc3)c3cc(N4CCCC4)c(F)cc3c2=O)cc1	·	·	·	–	·
Cc1nnc(C)n1/N=C/c1c(O)ccc2ccccc12	–	–	·	–	–
CCc1ccc(CNC(=O)c2nn(-c3ccc(OC)c(Cl)c3)c(=O)c3c2c2ccccc2n3C)cc1	·	·	·	–	·
COc1cccc(C(=O)n2ccc3ccc(-c4ccc5ccn(C(=O)c6cccc(OC)c6)c5c4)cc32)c1	·	·	·	–	·
Cc1ccc(NCCN(C)C)c2c(=O)c3cc(O)ccc3sc12	?	–	-68	–	·
Cc1ccnc(NC(c2ccccc2)c2ccc3cccnc3c2O)c1 (configuration not stated)	-78	–	-88	–	·
O=C(O)CCN1C(=O)c2ccc(NC(=O)Cc3ccc(Cl)cc3)cc2C1=O	–	-32.2	–	–	–
O=C1CCCc2c(O)cccc21	·	·	·	–	·
O=C(N/N=C/c1cc(Br)ccc1O)c1ccncc1	-93	–	-94	–	–
CCN1CCCCC(NC(=O)c2ccc(F)cc2)C1=O (configuration not stated)	·	·	·	–	·
Cc1c(C(=O)NNC(=S)Nc2cccc(Cl)c2)nnn1-c1ccccc1	-85.3	–	–	–	–
CCCSc1nnc(NC(=O)CSc2sc3c(O)cc(=O)[nH]c3c2C#N)s1	–	–	–	–	–
C=CCNc1nc(-c2ccccn2)nnc1-c1ccccc1	-92	–	-92	–	–
COc1ccc(/C(=N/Nc2ncnc3ccccc23)C(=O)O)cc1	-77	–	-69	–	–
Cc1cccc(OCc2nnc(SCC(=O)Nc3ccc(N4CCOCC4)cc3)o2)c1	–	–	–	–	–
Cc1cccc2c1OCC/C2=N\NC(=O)COc1ccccc1	–	-32	–	–	–
Cc1c(C(=O)N/N=C/c2ccc(O)c(Br)c2)sc(N)c1C#N	?	–	-65	–	–
O=C1c2ccccc2C(=O)c2c1ccc(O)c2O	-65	–	?	–	·
Cc1ccc(C(=O)Nc2ccc(C(=O)N3CCCCC3)cc2)o1	–	–	–	-53	–
CCOc1ccc(N(CC(=O)Nc2c(C)n(C)n(-c3ccccc3)c2=O)S(=O)(=O)c2ccc(C)c(C)c2)cc1	·	·	·	–	·
O=C1c2ccccc2C(=O)c2c1cccc2N1CCCC1	-86.9	–	-89.2	–	–
